Reference: article PMC7862700, “An all-to-all approach to the identification of sequence-specific readers for epigenetic DNA modifications on cytosine”

Experiments:
Experiment in all cases: DAPPL (digital affinity profiling via proximity ligation, sequencing); 10 mM Tris-HCl pH 7.5, 50 mM NaCl, 1 mM DTT, 4% glycerol, room temperature, 30 min; GST-TFs on glutathione beads, 16-mer random dsDNA library, 0.1% formaldehyde crosslink after washing; high values mean tight binding
Conditions in all cases: protein: recombinant; tags: N-terminal GST; dsDNA, one strand shown
[1] = molecular target: T1, FEV (Homo sapiens, UniProt Q99581 1-238)
T1 sequence: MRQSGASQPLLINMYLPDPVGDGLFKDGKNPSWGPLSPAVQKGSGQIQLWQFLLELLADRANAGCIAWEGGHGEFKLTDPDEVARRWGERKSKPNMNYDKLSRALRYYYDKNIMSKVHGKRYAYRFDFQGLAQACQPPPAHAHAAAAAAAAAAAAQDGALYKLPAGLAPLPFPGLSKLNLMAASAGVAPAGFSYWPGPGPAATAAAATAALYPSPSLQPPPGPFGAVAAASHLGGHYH
How it was run: (§1)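 In yeast, human transcription factors were expressed with a GST fusion, then pulled down on glutathione beads and given DNA barcodes. Pooled with a tag-only sample, they were exposed to 200 nmole of a 16-mer random double-stranded DNA library (Tris/NaCl/DTT/glycerol buffer, room temperature, 30 min), washed, crosslinked with 0.1% formaldehyde, proximity-ligated using BsaI/T4 ligase for 1 h at 37 °C, PCR-amplified and read on an Illumina NextSeq500. Each hexamer's frequency of reads for a factor, divided by the matching frequency for the tag-only sample, gives the binding signal.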

[2] = molecular target: ETV5 (Homo sapiens, UniProt P41161 1-510)
How it was run: as §1

[3] = molecular target: T2, SPIC (Homo sapiens, UniProt Q8N5J4 1-248)
T2 sequence: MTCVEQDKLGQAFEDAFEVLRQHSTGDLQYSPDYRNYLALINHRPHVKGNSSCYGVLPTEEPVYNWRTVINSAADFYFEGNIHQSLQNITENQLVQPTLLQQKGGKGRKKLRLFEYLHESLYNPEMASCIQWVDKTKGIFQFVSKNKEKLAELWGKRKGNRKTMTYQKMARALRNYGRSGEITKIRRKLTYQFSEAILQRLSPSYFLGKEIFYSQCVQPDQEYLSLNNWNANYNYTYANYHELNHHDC
How it was run: as §1

[4] = molecular target: ELF4 (Homo sapiens, UniProt Q99607 1-663)
How it was run: as §1

[5] = molecular target: T3, ELK4 (Homo sapiens, UniProt P28324-2 1-405)
T3 sequence: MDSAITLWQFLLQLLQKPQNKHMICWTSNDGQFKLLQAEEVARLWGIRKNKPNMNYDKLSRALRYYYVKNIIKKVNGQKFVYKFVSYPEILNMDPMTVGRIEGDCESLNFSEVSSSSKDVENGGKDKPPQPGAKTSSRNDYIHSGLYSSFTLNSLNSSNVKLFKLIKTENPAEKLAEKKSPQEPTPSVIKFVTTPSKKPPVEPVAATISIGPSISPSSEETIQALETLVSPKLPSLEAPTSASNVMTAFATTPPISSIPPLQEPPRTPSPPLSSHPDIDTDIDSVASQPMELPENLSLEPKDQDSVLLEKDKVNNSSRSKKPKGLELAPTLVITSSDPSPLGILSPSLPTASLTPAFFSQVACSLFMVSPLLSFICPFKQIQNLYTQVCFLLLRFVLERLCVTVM
How it was run: as §1

[6] = molecular target: T4, ETV2 (Homo sapiens, UniProt O00321 1-342)
T4 sequence: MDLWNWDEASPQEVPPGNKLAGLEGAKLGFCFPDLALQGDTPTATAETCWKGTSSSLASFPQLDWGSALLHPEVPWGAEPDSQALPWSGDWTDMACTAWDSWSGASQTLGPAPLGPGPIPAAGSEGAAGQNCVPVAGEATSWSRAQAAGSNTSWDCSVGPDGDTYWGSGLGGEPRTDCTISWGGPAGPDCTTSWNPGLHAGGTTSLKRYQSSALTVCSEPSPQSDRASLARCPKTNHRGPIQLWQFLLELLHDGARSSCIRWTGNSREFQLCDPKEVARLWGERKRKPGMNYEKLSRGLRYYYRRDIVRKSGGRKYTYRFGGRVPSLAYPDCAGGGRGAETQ
How it was run: as §1

[7] = molecular target: ETV1 (Homo sapiens, UniProt P50549 1-477)
How it was run: as §1

[8] = molecular target: T5, ERF (Homo sapiens, UniProt P50548 1-548)
T5 sequence: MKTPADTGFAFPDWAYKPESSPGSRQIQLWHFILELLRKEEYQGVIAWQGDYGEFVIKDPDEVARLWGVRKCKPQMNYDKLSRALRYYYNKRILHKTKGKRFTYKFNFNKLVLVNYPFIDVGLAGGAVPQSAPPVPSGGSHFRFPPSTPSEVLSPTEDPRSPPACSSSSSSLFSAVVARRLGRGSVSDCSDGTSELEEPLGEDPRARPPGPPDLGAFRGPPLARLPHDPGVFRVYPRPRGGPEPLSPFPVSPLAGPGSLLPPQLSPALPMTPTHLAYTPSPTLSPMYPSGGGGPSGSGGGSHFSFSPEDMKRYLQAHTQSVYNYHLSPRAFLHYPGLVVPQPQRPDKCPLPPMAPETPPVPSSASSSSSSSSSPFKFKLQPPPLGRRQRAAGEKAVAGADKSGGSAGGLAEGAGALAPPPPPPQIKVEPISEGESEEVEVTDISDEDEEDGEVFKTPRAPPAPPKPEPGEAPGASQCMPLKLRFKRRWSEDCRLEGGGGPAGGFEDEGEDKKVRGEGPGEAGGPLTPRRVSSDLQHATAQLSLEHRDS
How it was run: as §1

[9] = molecular target: T6, ETV3L (Homo sapiens, UniProt Q6ZN32 1-361)
T6 sequence: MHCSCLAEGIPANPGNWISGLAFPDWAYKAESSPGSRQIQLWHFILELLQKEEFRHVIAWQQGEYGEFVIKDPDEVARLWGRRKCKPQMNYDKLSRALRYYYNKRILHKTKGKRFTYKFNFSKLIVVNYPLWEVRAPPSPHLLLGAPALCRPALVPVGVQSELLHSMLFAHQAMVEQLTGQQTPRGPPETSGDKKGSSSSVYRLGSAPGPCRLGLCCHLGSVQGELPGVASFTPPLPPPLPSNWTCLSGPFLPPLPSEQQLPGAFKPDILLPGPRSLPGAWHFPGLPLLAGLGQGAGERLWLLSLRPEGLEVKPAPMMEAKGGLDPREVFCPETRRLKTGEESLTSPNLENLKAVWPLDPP
How it was run: as §1

[10] = molecular target: T7, ETS2 (Homo sapiens, UniProt P15036 1-469)
T7 sequence: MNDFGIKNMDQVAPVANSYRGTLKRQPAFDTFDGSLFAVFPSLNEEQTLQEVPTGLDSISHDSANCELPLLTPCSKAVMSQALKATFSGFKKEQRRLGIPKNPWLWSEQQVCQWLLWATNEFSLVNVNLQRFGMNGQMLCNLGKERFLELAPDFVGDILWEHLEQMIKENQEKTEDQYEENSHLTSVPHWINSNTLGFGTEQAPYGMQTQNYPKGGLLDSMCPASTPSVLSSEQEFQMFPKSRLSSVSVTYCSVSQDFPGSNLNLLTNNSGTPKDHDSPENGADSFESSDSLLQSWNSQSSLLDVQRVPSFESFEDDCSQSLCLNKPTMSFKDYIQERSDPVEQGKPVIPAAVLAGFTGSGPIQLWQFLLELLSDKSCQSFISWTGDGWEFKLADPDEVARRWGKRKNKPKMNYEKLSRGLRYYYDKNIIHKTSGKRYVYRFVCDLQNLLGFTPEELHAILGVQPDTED
How it was run: as §1

[11] = molecular target: T8, ETV7 (Homo sapiens, UniProt Q9Y603 1-341)
T8 sequence: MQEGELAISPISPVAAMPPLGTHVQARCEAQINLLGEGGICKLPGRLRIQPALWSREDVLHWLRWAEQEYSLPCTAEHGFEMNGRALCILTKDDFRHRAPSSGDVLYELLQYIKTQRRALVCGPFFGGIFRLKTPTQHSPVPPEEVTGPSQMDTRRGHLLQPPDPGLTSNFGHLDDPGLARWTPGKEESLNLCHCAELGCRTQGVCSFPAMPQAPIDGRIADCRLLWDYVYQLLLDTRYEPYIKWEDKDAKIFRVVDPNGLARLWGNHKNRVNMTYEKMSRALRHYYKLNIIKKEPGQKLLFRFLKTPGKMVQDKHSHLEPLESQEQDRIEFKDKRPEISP
How it was run: as §1

[12] = molecular target: T9, ELF5 (Homo sapiens, UniProt Q9UKW6-2 1-255)
T9 sequence: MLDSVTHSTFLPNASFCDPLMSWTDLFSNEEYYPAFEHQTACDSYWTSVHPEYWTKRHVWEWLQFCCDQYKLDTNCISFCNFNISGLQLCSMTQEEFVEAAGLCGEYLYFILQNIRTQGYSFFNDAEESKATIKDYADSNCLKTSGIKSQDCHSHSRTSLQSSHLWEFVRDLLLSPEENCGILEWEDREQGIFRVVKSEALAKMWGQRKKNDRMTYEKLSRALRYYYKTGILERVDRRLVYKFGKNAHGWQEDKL
How it was run: as §1

[13] = molecular target: T10, ETV3 (Homo sapiens, UniProt P41162-2 1-143)
T10 sequence: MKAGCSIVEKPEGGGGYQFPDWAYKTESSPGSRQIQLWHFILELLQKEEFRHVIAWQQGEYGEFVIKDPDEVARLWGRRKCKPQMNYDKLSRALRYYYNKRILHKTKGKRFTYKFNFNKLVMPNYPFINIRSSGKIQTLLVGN
How it was run: as §1

[14] = molecular target: ETV6 (Homo sapiens, UniProt P41212 1-452)
How it was run: as §1

Sequence of ETV6 (P41212 whole entry): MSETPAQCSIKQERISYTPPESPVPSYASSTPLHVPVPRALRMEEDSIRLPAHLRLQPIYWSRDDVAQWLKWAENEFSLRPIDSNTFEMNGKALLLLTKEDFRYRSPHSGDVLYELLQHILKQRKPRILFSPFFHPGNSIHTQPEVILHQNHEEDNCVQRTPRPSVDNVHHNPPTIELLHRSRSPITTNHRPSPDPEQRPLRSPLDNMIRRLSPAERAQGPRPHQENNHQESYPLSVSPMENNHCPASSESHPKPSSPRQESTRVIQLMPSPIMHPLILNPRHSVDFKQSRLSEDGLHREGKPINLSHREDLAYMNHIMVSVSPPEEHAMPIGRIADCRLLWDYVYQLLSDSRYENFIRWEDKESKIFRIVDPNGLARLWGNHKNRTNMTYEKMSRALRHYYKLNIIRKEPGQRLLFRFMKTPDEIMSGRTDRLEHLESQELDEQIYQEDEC
Sequence of ELF4 (Q99607 whole entry): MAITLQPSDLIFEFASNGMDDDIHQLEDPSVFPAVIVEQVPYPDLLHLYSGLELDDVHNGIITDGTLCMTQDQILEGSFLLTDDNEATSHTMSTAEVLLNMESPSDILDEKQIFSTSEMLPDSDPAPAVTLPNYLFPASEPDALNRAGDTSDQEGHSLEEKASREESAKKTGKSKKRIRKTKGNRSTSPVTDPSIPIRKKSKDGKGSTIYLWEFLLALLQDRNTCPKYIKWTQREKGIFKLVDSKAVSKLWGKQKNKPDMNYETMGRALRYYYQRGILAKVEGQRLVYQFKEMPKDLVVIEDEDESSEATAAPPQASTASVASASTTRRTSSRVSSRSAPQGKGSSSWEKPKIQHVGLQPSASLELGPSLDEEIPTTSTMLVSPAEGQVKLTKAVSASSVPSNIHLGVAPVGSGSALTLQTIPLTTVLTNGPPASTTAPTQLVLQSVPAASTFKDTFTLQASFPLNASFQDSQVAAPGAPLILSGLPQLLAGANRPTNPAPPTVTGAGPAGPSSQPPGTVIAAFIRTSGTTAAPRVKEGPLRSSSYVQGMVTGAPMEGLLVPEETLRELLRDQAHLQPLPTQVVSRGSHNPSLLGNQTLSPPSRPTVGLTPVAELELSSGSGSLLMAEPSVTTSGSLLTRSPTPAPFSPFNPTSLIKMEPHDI
Sequence of ETV1 (P50549 whole entry): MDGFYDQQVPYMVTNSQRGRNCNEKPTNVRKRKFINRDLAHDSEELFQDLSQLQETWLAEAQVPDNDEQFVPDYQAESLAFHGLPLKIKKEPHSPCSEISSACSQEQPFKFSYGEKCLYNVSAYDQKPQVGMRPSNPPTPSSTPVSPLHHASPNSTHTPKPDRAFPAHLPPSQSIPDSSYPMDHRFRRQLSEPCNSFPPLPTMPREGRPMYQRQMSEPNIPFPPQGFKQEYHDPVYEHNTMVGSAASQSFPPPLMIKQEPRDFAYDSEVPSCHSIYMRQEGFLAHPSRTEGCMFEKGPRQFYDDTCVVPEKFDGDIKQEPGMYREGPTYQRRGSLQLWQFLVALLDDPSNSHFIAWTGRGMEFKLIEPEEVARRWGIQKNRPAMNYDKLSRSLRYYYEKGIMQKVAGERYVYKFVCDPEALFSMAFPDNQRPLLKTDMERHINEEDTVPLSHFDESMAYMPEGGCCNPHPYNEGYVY
Sequence of ETV5 (P41161 whole entry): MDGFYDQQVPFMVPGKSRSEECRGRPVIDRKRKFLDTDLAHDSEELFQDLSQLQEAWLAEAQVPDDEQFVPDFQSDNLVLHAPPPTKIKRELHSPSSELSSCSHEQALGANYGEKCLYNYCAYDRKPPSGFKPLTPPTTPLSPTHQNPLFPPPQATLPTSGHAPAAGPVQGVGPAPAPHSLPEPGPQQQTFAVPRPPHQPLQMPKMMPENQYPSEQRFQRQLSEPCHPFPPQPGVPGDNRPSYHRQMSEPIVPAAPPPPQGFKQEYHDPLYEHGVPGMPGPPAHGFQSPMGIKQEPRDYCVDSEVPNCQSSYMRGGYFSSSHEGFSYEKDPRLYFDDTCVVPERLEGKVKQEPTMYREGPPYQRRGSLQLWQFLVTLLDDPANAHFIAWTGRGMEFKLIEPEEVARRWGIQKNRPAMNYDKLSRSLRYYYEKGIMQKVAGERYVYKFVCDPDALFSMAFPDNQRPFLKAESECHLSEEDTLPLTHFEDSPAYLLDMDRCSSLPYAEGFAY

| Sequence | binding signal [1] | binding signal [2] | binding signal [3] | binding signal [4] | binding signal [5] | binding signal [6] | binding signal [7] | binding signal [8] | binding signal [9] | binding signal [10] | binding signal [11] | binding signal [12] | binding signal [13] | binding signal [14] |
| --- | --- | --- | --- | --- | --- | --- | --- | --- | --- | --- | --- | --- | --- | --- |
| ACGCAC | 1.05 fold enrichment (6-mer frequency, TF over GST control) | 1.09 fold enrichment (6-mer frequency, TF over GST control) | 1.01 fold enrichment (6-mer frequency, TF over GST control) | 1.05 fold enrichment (6-mer frequency, TF over GST control) | 1.06 fold enrichment (6-mer frequency, TF over GST control) | 1.22 fold enrichment (6-mer frequency, TF over GST control) | 1.1 fold enrichment (6-mer frequency, TF over GST control) | 1.13 fold enrichment (6-mer frequency, TF over GST control) | 1.01 fold enrichment (6-mer frequency, TF over GST control) | 1.09 fold enrichment (6-mer frequency, TF over GST control) | 1.03 fold enrichment (6-mer frequency, TF over GST control) | 1.03 fold enrichment (6-mer frequency, TF over GST control) | 1.13 fold enrichment (6-mer frequency, TF over GST control) | 1.02 fold enrichment (6-mer frequency, TF over GST control) |
| GCACTG | 1.12 fold enrichment (6-mer frequency, TF over GST control) | 1.05 fold enrichment (6-mer frequency, TF over GST control) | 1.08 fold enrichment (6-mer frequency, TF over GST control) | 1.07 fold enrichment (6-mer frequency, TF over GST control) | 1.03 fold enrichment (6-mer frequency, TF over GST control) | 1.22 fold enrichment (6-mer frequency, TF over GST control) | 1.08 fold enrichment (6-mer frequency, TF over GST control) | 1.04 fold enrichment (6-mer frequency, TF over GST control) | 1.07 fold enrichment (6-mer frequency, TF over GST control) | 1.07 fold enrichment (6-mer frequency, TF over GST control) | 1.11 fold enrichment (6-mer frequency, TF over GST control) |  | 1.12 fold enrichment (6-mer frequency, TF over GST control) | 1.09 fold enrichment (6-mer frequency, TF over GST control) |
